Data on 91 compounds can be found in paper PMC4336329 (PLoS ONE, 2015).

Structures are written as SMILES. Out of some 310,000 compounds screened, about 14,000 (4.5%) showed an effect of 50% or more. The effect is printed as a negative number. What follows is part of a selection rich in strong results, with near analogues and random picks from the rest. *1 amine or outer side, *2 acyl side, *3 side chain or, on linkers, in order; H or OH if unused. Where a SMILES comes first, the peptide text is derived from it. Bridges are numbered along the chain shown (N, C = ends). [ ]: non-standard residue; d: D form. ξ: configuration not given here. hSer(Ph(2-I,4-NO2,6-CO)) = O=C([C@H](CCOc1c(I)cc([N+](=O)[O-])cc1C(=O)[*:3])N[*:1])[*:2]; ξD = NC(CC(=O)O)C(=O)O
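Also: peak tail current of the secondary pulse compared with the same well before compound.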

human ether-à-go-go-related gene (hERG) potassium channel, sequence (Q12809 whole entry, looked up): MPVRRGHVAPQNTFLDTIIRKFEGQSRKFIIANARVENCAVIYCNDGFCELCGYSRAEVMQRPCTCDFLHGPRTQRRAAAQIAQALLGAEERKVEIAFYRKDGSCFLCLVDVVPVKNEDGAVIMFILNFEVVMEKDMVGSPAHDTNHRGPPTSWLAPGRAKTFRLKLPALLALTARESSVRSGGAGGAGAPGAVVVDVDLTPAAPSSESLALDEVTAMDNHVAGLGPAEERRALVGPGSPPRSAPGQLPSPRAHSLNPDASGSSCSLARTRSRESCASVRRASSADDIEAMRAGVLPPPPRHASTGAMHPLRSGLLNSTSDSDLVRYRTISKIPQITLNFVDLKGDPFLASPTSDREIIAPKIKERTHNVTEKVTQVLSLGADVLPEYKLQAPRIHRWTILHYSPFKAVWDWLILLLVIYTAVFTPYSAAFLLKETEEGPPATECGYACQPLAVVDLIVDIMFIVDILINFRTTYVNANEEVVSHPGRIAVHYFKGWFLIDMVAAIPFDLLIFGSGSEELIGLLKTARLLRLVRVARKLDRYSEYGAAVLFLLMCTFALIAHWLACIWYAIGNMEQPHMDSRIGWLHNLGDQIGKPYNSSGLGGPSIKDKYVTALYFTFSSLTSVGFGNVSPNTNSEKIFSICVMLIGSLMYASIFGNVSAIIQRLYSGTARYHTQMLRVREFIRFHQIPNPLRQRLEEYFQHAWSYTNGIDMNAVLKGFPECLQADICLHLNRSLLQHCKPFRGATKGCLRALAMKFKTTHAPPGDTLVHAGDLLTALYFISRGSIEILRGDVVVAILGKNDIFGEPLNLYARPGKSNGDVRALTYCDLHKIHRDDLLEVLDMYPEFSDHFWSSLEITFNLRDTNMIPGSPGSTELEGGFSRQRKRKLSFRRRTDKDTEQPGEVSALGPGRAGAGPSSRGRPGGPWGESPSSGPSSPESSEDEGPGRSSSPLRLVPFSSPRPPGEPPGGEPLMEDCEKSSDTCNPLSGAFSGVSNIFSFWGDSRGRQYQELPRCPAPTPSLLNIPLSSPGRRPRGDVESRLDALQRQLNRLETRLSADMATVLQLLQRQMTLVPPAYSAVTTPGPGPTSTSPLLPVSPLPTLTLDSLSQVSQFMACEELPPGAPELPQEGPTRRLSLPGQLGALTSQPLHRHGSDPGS

The test concerns the target human ether-à-go-go-related gene (hERG) potassium channel (human, UniProt Q12809). As to the kind of experiment: primary screen, population patch clamp on CHO cells stably expressing hERG; higher = less effect of the substance.
Turning to `O=c1[nH]nc(CNc2ccc(O)cc2)c2ccccc12`, the “hERG current change (%, negative = inhibition) at 10uM” value is -6.61%.
With `OCc1ccccc1SSc1ccccc1CO`, the “hERG current change (%, negative = inhibition) at 10uM” value is 14.5%.
For the compound `Cc1ccc(OCCNC(=O)C2CC(=O)N(c3ccc(C)cc3)C2)cc1` (stereo not shown), the “hERG current change (%, negative = inhibition) at 10uM” value is -4.5%.
Under `O=C(C[n+]1ccc(C(=O)N/N=C/c2ccc(O)cc2)cc1)c1ccccc1.[Br-]` stands -6.07%.
Under `CC(C)OCCCN(CC(O)c1ccccc1)CC(O)c1ccccc1.O=C(O)C(=O)O` (stereo not shown) stands -10.1%.
The figure for `CCN(CC1CCCN(CCc2cccc(F)c2)C1)C(=O)c1cc2ccccc2o1` (stereo not shown) is -79.6%; for `CCC(C(=O)OC(C)C(=O)Nc1ccc(Cl)cn1)c1ccccc1` (stereo not shown) it is 0.842%.
On to `CCOC(=O)C1CCCN(c2nnnn2-c2ccccc2)C1` (stereo not shown), for which the “hERG current change (%, negative = inhibition) at 10uM” value was -5.57%.
The figure for `COc1cccc(CN2CCN(Cc3ccc(C)o3)CC2CCO)c1` (stereo not shown) is -21.2%; for `Cc1cc(C)n(-c2nc(NCC3CCCO3)c3c4c(sc3n2)COC(C)(C)C4)n1` (stereo not shown) it is -20.2%; for `O=C(NCCN1C(=O)S/C(=C\c2cccnc2)C1=O)c1ccc(S(=O)(=O)N2CCCC2)cc1` it is -11.3%.
Under `COC(=O)[C@@H](NC(=O)NCCC1=CCCCC1)C(C)C` stands -3.29%; under `CCN1CCc2c(sc3c2c(NCc2ccco2)nc2nnnn23)C1`, -73.6%.
Under `Nc1nc2c(c(=O)[nH]1)CN(Cc1ccccc1)CC2` stands 7.8%.
As to `C#CCN1CCN(c2cccc(C(F)(F)F)c2)CC1`, the “hERG current change (%, negative = inhibition) at 10uM” value amounted to 8.78%.
The figure for `COc1ccccc1C(=O)Nc1ccnn1C1CCN(C(=O)C2CCOC2)CC1` (stereo not shown) is -35.9%; for `O=C1C(=Cc2ccco2)C(=O)c2ccccc21` it is 8.17%.
The figure for `O=C1N=C(N2CCCC2)S/C1=C\c1ccccc1` is 15.2%; for `O=C(CCN1C(=O)C2C3C=CC(C3)C2C1=O)N1CCN(c2cccc(Cl)c2)CC1` (stereo not shown) it is -38.4%; for `CN(C)C1=NCCN1CC1CCCCCC1` it is -3.28%.
Under `OC(CN1CCN(c2ccccc2F)CC1)c1ccc(F)cc1` (stereo not shown) stands -19.3%; under `CN(C)S(=O)(=O)Nc1cccc(-c2cn3c(n2)SCC3)c1`, 11.2%; under `CCCn1c2ccccc2c2cnn(CC(=O)NCCCN3CCCCC3)c(=O)c21`, -53.4%.
As to `CN1C(=O)c2ccc(C(=O)Nc3ccc(Br)cn3)cc2C1=O`, the “hERG current change (%, negative = inhibition) at 10uM” value is reported as 7.17%.
Under `CCOC(=O)c1cc2ccccc2nc1C` stands 5.32%; under `O=C(Nc1ccccc1)c1ccc(Nc2c([N+](=O)[O-])cc([N+](=O)[O-])c3ccccc23)cc1`, 6.49%.
The figure for `C=C(C)C(=O)Nc1ccc2c(c1)OCCOCCOCCO2` is -26.4%; for `CC1NC(=O)N(C)[C@@H]2NC(=O)N(C)C(c3ccc([N+](=O)[O-])cc3)[C@@H]12` (stereo partly shown) it is 7.29%; for `CC(=O)c1cccc(S(=O)(=O)NCC(c2ccco2)N2CCCCC2)c1` (stereo not shown) it is -24.1%.
On to `CC1CCN(C(=O)COc2cccc3c2CCN(Cc2ccccc2)C3=O)CC1`, for which the “hERG current change (%, negative = inhibition) at 10uM” value was found to be -36%.
Under `CN1CCSc2ccc(C(=O)NCc3ccccc3)cc21` stands -9.52%; under `NC(=O)C1CCN(Cc2cccc(OCc3ccccc3)c2)CC1.O=C(O)C(=O)O`, -12%; under `Cc1ccccc1-c1nc(CN2CCC(C(=O)NC3CCCCC3)CC2)c(C)o1`, -67.7%.
Under `CCCN1C2CCCC1CC(NC(=O)c1ccccc1)C2` (stereo not shown) stands -18.9%; under `COc1ccc(N(C(C)=O)S(=O)(=O)c2cccs2)cc1`, 7.03%; under `Cc1cccc(CN(C(=S)Nc2c(C)cccc2C)c2cccnc2)c1`, -9.13%.
The figure for `CCn1nc(C)c(Br)c1-c1nc(-c2cccc(C)c2)no1` is 19.1%; for `CCCc1c(C)nc(N2CCN(c3ccccc3OC)CC2)[nH]c1=O` it is 25.2%.
For `CCCCNCc1nc2ccccc2c(=O)[nH]1.Cl`, the “hERG current change (%, negative = inhibition) at 10uM” value came out at 5.81%.
Turning to `Cl.O=C(CCS(=O)(=O)c1ccccc1)N(CCCN1CCOCC1)c1nc2ccccc2s1`, the “hERG current change (%, negative = inhibition) at 10uM” value is reported as -14.1%.
Under `CCN1C(=O)/C(=C/c2cc(C)n(C)c2C)SC1=Nc1ccc(OC)cc1` stands 9.24%; under `O=C(O)CC/C(=N\Nc1ccc([N+](=O)[O-])cc1S(=O)(=O)N1CCOCC1)c1cccs1`, -9.21%; under `CN1CC(C(=O)c2ccccc2)C(C(=O)c2ccccc2)C1` (stereo not shown), -21.4%.
Turning to `CCc1nc2cc(Cl)c(Cl)cc2[nH]1`, the “hERG current change (%, negative = inhibition) at 10uM” value is 2.59%.
The figure for `COc1cc(Br)c(-c2sc(Nc3ccccc3)n[n+]2-c2ccc(F)cc2)cc1OC.[Cl-]` is -37.1%; for `O=C(CSc1nnc(-c2ccc(F)cc2)o1)N1CCN(C(=O)c2ccco2)CC1` it is -38.4%.
As for `COCCCNC(=O)Cn1ccc(N)nc1=O`, the “hERG current change (%, negative = inhibition) at 10uM” value is 11.4%.
Under `CC(=O)c1cccc(NC(=O)c2ccc3c(=O)n4c(nc3c2)CCCCC4)c1` stands -75.5%; under `COCC(=O)Nc1nc2n(n1)C(c1ccccc1Cl)CC(c1ccc(OC)cc1)N2` (stereo not shown), -18.6%; under `CCc1nc(NCC2CCCN2CC)c2nnn(Cc3ccccc3F)c2n1` (stereo not shown), -54.2%.
The figure for `Cn1ccnc1/C(=N\NC(=O)c1ccccc1)c1cccc([N+](=O)[O-])c1` is -68.6%; for `CCN(C(=O)CSc1nc2ccccc2c(=O)n1-c1cccc(C)c1)C1CCS(=O)(=O)C1` (stereo not shown) it is -14.9%.
For the compound `Nc1nonc1C(=O)OCC(=O)c1ccc(Cl)cc1`, the “hERG current change (%, negative = inhibition) at 10uM” value is 4.6%.
The figure for `CCn1c(=N)c(C(=O)NCCCOC)cc2c(=O)n3cccc(C)c3nc21` is -61.4%.
The figure for `CC1(c2nnc(-c3ccc(F)cc3)o2)CC(c2c(Cl)cccc2Cl)=NO1` (stereo not shown) is -37%.
Under `CC1CCCN(C(=O)Nc2ccc(Br)cc2Cl)C1` (stereo not shown) stands -16.4%.
Turning to `Cc1ccc(Oc2ccccc2/C=C2\SC(=O)N(C)C2=O)cc1`, the “hERG current change (%, negative = inhibition) at 10uM” value was 4.1%.
Under `CCCCn1cnc2cc(NCc3ccncc3)ccc21` stands -1.31%.
Under `CC(C)CCC(CCN1CCOCC1)c1ccc2c(c1)OCO2.Cl` (stereo not shown) stands -72.9%; under `CCOC(=O)N1CCC(NC(=O)CC2C(=O)NCCN2Cc2ccccc2F)CC1` (stereo not shown), 11.8%; under `CN(C)C(=O)CSc1nc(-c2ccccc2)nc2c1CCCC2`, -5.09%.
Under `CCOC(=O)CSc1ccc(C(=O)Nc2ccc(Cl)cc2)cn1` stands 21.8%; under `COc1ccc(C2c3c(ncn(Cc4ccco4)c3=N)Oc3ccc4ccccc4c32)cc1` (stereo not shown), -7.04%; under `Cc1ccsc1-c1nc(CN2CCN(C)C(=O)[C@@H]2C)c(C)o1`, -52.5%.
For `CC(=O)Nc1ccc(NC(=O)CSc2ncnc3sc(C)c(C)c23)cc1`, the “hERG current change (%, negative = inhibition) at 10uM” value is 8.58%.
The figure for `Cc1ccccc1N1CCN(Cc2ccc3c(c2)OCO3)CC1` is -31.2%.
Under `CN(c1ccccc1)c1nc2ccsc2c(=O)s1` stands 4.47%; under `Cc1cc(C(=O)CSc2cccc[n+]2[O-])c(C)n1-c1ccc(Br)cc1`, -68.6%.
The figure for `O=C(COC(=O)/C=C/c1cccc(C(F)(F)F)c1)NCc1ccco1` is 13.5%.
For the compound `O=C(C[n+]1ccc(C(=O)NCc2ccccc2)cc1)c1ccc2c(c1)OCCO2.[Br-]`, the “hERG current change (%, negative = inhibition) at 10uM” value is given as 12.9%.
With `Cc1noc2ncnc(N3CCN(c4ccc(F)cc4)CC3)c12`, the “hERG current change (%, negative = inhibition) at 10uM” value worked out at -38.3%.
As to `Cc1ccc(Nc2cc(-n3nc(C)cc3C)ncn2)c(C)c1`, the “hERG current change (%, negative = inhibition) at 10uM” value is given as -3.97%.
Under `CCn1c(Sc2ccc([N+](=O)[O-])cn2)nnc1-c1ccco1` stands -66.5%.
The figure for `COc1ccccc1NC(=O)COc1cc(Br)c(CNCCCN2CCOCC2)cc1OC` is -54.6%.
The figure for `CNC[C@H](NC[C@@H](NCCCc1ccccc1)c1ccccc1)[C@H](C)O` is 11.7%; for `CCn1cc(C(=O)NCCCN2CCC(C)CC2)c(=O)c2cc(S(=O)(=O)N3CCCC3)ccc21` it is -7.61%.
On to `CC(=O)c1ccc(OCc2ccc(C(=O)c3ccccc3)cc2)cc1`, for which the “hERG current change (%, negative = inhibition) at 10uM” value is recorded as 0.433%.
Under `C[C@@H]1NC(=O)[C@H](CC(N)=O)NC(=O)c2cc([N+](=O)[O-])cc(I)c2OCC[C@@H](C(=O)NC(CC(=O)O)C(N)=O)NC1=O` (stereo partly shown) (NA[hSer(Ph(2-I,4-NO2,6-CO))][ξD]-NH2; lactam N-3) stands 6.03%; under `Cc1cc(C)c2sc(NC(=O)C3=COCCO3)nc2c1`, -11.6%.
In the case of `CC(=O)Nc1ccc(S(=O)(=O)N2CCN(CCCOc3ccccc3Cl)CC2)cc1`, the “hERG current change (%, negative = inhibition) at 10uM” value was -49.6%.
The figure for `Nc1ccccc1Nc1ccccc1` is -13.6%; for `CC1CCN(CCC(=O)Nc2ccc(Br)cc2)CC1.Cl` it is -54.6%.
Under `CNC(=O)c1cc(-c2ccc(Cl)cc2)n(-c2ccccc2)n1` stands 4.41%.
Under `Cc1cccc(CN2CCN(CC(=O)NCCCN3CCCC3=O)C2=O)c1` stands 7%; under `CC(NC(=O)c1ccc(Cl)cc1)C1CC2CCC1C2` (stereo not shown), 2.08%.
Take `CCN1CCCC1CNC(=O)c1ccccc1Cl` (stereo not shown): the “hERG current change (%, negative = inhibition) at 10uM” value is -10.6%.
Under `Cc1oc(-c2ccccc2F)nc1CS(=O)(=O)CC(=O)NCc1ccccc1Cl` stands -17.9%; under `COc1ccc(Cl)cc1S(=O)(=O)N1CCCC(C(=O)N2CCCC2)C1` (stereo not shown), -5.2%; under `Cc1csc(NC(=O)c2sccc2C)n1`, 12.7%.
The figure for `CCN(CC)CCSc1nnc2c3ccccc3n(CCc3ccccc3)c2n1` is -75.3%; for `COc1ccc(C(=O)Nc2ccc(NC(=O)c3cccs3)cc2)cc1[N+](=O)[O-]` it is 5.49%.
